Compounds without any hit were thinned out: in the full panel of roughly 83,000, 20% have a hit.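 In brief: 96-well plates, 48 h treatment, single concentration, percent growth endpoint.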 Calls of active or inactive are those of the source. Rule for the calls: active = growth percent below 10; inactive = the rest.
Columns and labels:
Assay in all cases: NCI-60 one-dose screen, 48 h (100 = growth as untreated, 0 = no growth, -100 = all killed)
Settings in all cases: 10 µM unless noted
DU-145 prostate = test system: DU-145 prostate
K-562 leukemia = test system: K-562 leukemia
MALME-3M melanoma = test system: MALME-3M melanoma
MDA-MB-231 breast = test system: MDA-MB-231 breast
RXF 393 renal = test system: RXF 393 renal
SF-268 CNS = test system: SF-268 CNS
SF-295 CNS = test system: SF-295 CNS
SF-539 CNS = test system: SF-539 CNS
UACC-257 melanoma = test system: UACC-257 melanoma
HCT-15 colon = test system: HCT-15 colon
HT29 colon = test system: HT29 colon
SNB-75 CNS = test system: SNB-75 CNS
SNB-19 CNS = test system: SNB-19 CNS
U251 CNS = test system: U251 CNS
PC-3 prostate = test system: PC-3 prostate
SK-MEL-5 melanoma = test system: SK-MEL-5 melanoma
UACC-62 melanoma = test system: UACC-62 melanoma
LOX IMVI melanoma = test system: LOX IMVI melanoma
SK-MEL-28 melanoma = test system: SK-MEL-28 melanoma
M14 melanoma = test system: M14 melanoma

Measured: growth

C=C1NC(=O)C(C(C)CC)NC(=O)C2CSCC(NC(=O)CCC(=O)O)C(=O)NC(Cc3ccccc3)C(=O)NC(C)C(=O)NC(CC(C)CC)C(=O)NC(C(=O)NC(Cc3ccccc3)C(=O)N3CCCC3C(=O)N2)C(C)OC(=O)C(CO)NC(=O)C(C(O)COC)N(C)C(=O)C(C(C)C)NC(=O)C(CC(C)CC)NC1=O (stereo not drawn)
inactive: MALME-3M melanoma 55.3% [6 µM] | MDA-MB-231 breast 35.1% [6 µM] | RXF 393 renal 21.6% [6 µM] | SF-268 CNS 25.5% [6 µM] | SF-295 CNS 14.9% [6 µM] | UACC-257 melanoma 30.1% [6 µM] | HCT-15 colon 15.8% [6 µM] | SNB-75 CNS 11.4% [6 µM] | SNB-19 CNS 21.3% [6 µM] | U251 CNS 11.2% [6 µM] | PC-3 prostate 22.1% [6 µM] | UACC-62 melanoma 39.8% [6 µM] | LOX IMVI melanoma 15.1% [6 µM] | SK-MEL-28 melanoma 60.2% [6 µM]
active: DU-145 prostate 9.63% [6 µM] | K-562 leukemia 9.39% [6 µM] | SF-539 CNS -6.71% [6 µM] | HT29 colon 4.74% [6 µM] | SK-MEL-5 melanoma -44.8% [6 µM]

COc1ccc(/C(=C\c2cc(OC)c(OC)c(OC)c2)C(=O)N2CCCNCC2)cc1
inactive: DU-145 prostate 115% | K-562 leukemia 108% | MALME-3M melanoma 113% | MDA-MB-231 breast 94% | RXF 393 renal 98.4% | SF-268 CNS 106% | SF-295 CNS 101% | SF-539 CNS 108% | UACC-257 melanoma 102% | HCT-15 colon 103% | HT29 colon 106% | SNB-75 CNS 88.7% | SNB-19 CNS 100% | U251 CNS 109% | PC-3 prostate 91.8% | SK-MEL-5 melanoma 99.7% | UACC-62 melanoma 105% | LOX IMVI melanoma 103% | SK-MEL-28 melanoma 111%

CC(=O)OC1Oc2cc(C)c(C)cc2-c2oc(=O)c(-c3ccc(F)cc3)cc21 (stereo not drawn)
inactive: DU-145 prostate 75.8% | MALME-3M melanoma 65.3% | MDA-MB-231 breast 77.7% | SF-268 CNS 55.5% | SF-295 CNS 80.5% | SF-539 CNS 72.7% | UACC-257 melanoma 96% | HCT-15 colon 46.6% | HT29 colon 16.1% | SNB-75 CNS 77.9% | U251 CNS 53.5% | PC-3 prostate 60.2% | SK-MEL-5 melanoma 55.2% | UACC-62 melanoma 49.8% | LOX IMVI melanoma 60.2% | SK-MEL-28 melanoma 64.2%
active: K-562 leukemia 6.83% | RXF 393 renal -1.93%

COC(=O)C(C)NC1=C(Cl)C(=O)C(NC(C)C(=O)OC)=C(Cl)C1=O (stereo not drawn)
inactive: DU-145 prostate 101% | K-562 leukemia 109% | MALME-3M melanoma 72.2% | MDA-MB-231 breast 94.6% | RXF 393 renal 101% | SF-268 CNS 102% | SF-295 CNS 99% | SF-539 CNS 107% | UACC-257 melanoma 86.4% | HCT-15 colon 92.6% | HT29 colon 98.2% | SNB-75 CNS 86% | U251 CNS 98% | PC-3 prostate 92% | SK-MEL-5 melanoma 79.2% | UACC-62 melanoma 99.8% | LOX IMVI melanoma 91.1% | SK-MEL-28 melanoma 111%

CSC1=NC(=Nc2c(C)cccc2C)C2(CCC(C(C)(C)C)CC2)N1c1ccc(Cl)cc1 (stereo not drawn)
inactive: DU-145 prostate 40.3% | K-562 leukemia 17.7% | MALME-3M melanoma 38.5% | MDA-MB-231 breast 61.8% | RXF 393 renal 38% | SF-268 CNS 42.8% | SF-539 CNS 46.5% | UACC-257 melanoma 54.1% | M14 melanoma 49.5% | HCT-15 colon 31.9% | HT29 colon 25.5% | SNB-75 CNS 74.8% | SNB-19 CNS 75.3% | U251 CNS 30.6% | PC-3 prostate 47.9% | SK-MEL-5 melanoma 47.6% | UACC-62 melanoma 73.8% | LOX IMVI melanoma 20.8%

Fc1cc(-c2nnc3sc(-c4ccc(Cl)cc4)nn23)c(Cl)cc1Cl
inactive: DU-145 prostate 107% | K-562 leukemia 116% | MALME-3M melanoma 62% | MDA-MB-231 breast 88.3% | RXF 393 renal 97.4% | SF-268 CNS 98% | SF-539 CNS 107% | UACC-257 melanoma 103% | M14 melanoma 102% | HCT-15 colon 96.5% | HT29 colon 90.6% | SNB-75 CNS 75.5% | SNB-19 CNS 96.6% | U251 CNS 91.7% | PC-3 prostate 102% | SK-MEL-5 melanoma 85.6% | UACC-62 melanoma 90.4% | LOX IMVI melanoma 91.7%

COc1ccc(C2=Nn3c(nnc3-c3ccc(Cl)cc3N)SC2)cc1
inactive: DU-145 prostate 117% | K-562 leukemia 102% | MALME-3M melanoma 104% | MDA-MB-231 breast 85.7% | RXF 393 renal 104% | SF-268 CNS 106% | SF-295 CNS 94.3% | SF-539 CNS 102% | UACC-257 melanoma 95% | HCT-15 colon 96.1% | HT29 colon 110% | SNB-75 CNS 85.4% | SNB-19 CNS 101% | U251 CNS 92.5% | PC-3 prostate 95.1% | SK-MEL-5 melanoma 97.8% | UACC-62 melanoma 86.6% | LOX IMVI melanoma 89.7% | SK-MEL-28 melanoma 97.8%

O=C(C(=O)c1cccnc1)c1cccnc1
inactive: DU-145 prostate 121% | K-562 leukemia 110% | MALME-3M melanoma 118% | MDA-MB-231 breast 99.7% | RXF 393 renal 136% | SF-268 CNS 95.8% | SF-295 CNS 116% | SF-539 CNS 99.3% | UACC-257 melanoma 95% | M14 melanoma 96.3% | HCT-15 colon 120% | HT29 colon 108% | SNB-75 CNS 107% | U251 CNS 112% | PC-3 prostate 107% | SK-MEL-5 melanoma 105% | UACC-62 melanoma 102% | LOX IMVI melanoma 100% | SK-MEL-28 melanoma 135%

CC1=NOCC(=O)N1
inactive: DU-145 prostate 111% | K-562 leukemia 92.1% | MALME-3M melanoma 117% | MDA-MB-231 breast 102% | RXF 393 renal 103% | SF-268 CNS 107% | SF-295 CNS 87.7% | SF-539 CNS 99.3% | UACC-257 melanoma 101% | HCT-15 colon 102% | HT29 colon 101% | SNB-75 CNS 85.3% | SNB-19 CNS 95.6% | U251 CNS 94.7% | PC-3 prostate 95.2% | SK-MEL-5 melanoma 99.7% | UACC-62 melanoma 102% | LOX IMVI melanoma 89.1% | SK-MEL-28 melanoma 99.4%

CCCc1n(Cc2ccc3ccccc3c2)c2ccccc2[n+]1Cc1ccc2ccccc2c1
active: DU-145 prostate 2.32% | K-562 leukemia -70.8% | MALME-3M melanoma -63% | MDA-MB-231 breast -71.7% | RXF 393 renal -79.3% | SF-268 CNS -49.7% | SF-295 CNS -59.8% | SF-539 CNS -34.5% | UACC-257 melanoma -49.9% | M14 melanoma -72% | HCT-15 colon 4.29% | HT29 colon -72.2% | SNB-75 CNS -18.2% | U251 CNS -92.6% | PC-3 prostate -22.8% | SK-MEL-5 melanoma -97.3% | UACC-62 melanoma -89.2% | LOX IMVI melanoma -90.5% | SK-MEL-28 melanoma -53.6%

CC(C)CC(NC(=O)C(CCCN=C(N)N)NC(=O)OCc1ccccc1)C(=O)NC(CNC(=O)/C=C/c1ccccc1)C(C)C (stereo not drawn)
inactive: DU-145 prostate 107% | K-562 leukemia 92.3% | MALME-3M melanoma 107% | MDA-MB-231 breast 109% | RXF 393 renal 107% | SF-268 CNS 107% | SF-539 CNS 96.4% | UACC-257 melanoma 107% | M14 melanoma 106% | HCT-15 colon 96.5% | HT29 colon 109% | SNB-75 CNS 84.5% | SNB-19 CNS 99.9% | U251 CNS 106% | PC-3 prostate 89.2% | SK-MEL-5 melanoma 106% | UACC-62 melanoma 102% | LOX IMVI melanoma 94.8%

O=Cc1ccc2nc(C(Cl)(Cl)Cl)ccc2c1
inactive: DU-145 prostate 102% | K-562 leukemia 121% | MALME-3M melanoma 91.4% | MDA-MB-231 breast 108% | RXF 393 renal 94.7% | SF-268 CNS 107% | SF-295 CNS 97.2% | SF-539 CNS 98.8% | UACC-257 melanoma 103% | M14 melanoma 81.6% | HCT-15 colon 101% | HT29 colon 102% | SNB-75 CNS 99.9% | U251 CNS 92.8% | PC-3 prostate 98.4% | SK-MEL-5 melanoma 95% | UACC-62 melanoma 106% | LOX IMVI melanoma 96.1% | SK-MEL-28 melanoma 105%

Cc1cc(C)c(C#N)c(SCC(=O)c2sc3c(C#N)c(C)cc(C)[n+]3c2[O-])n1
active: DU-145 prostate -6.34% | K-562 leukemia 5.26% | RXF 393 renal -21.5% | SF-295 CNS -52.3% | SF-539 CNS -11.3% | HT29 colon -26.1% | SNB-75 CNS 9% | U251 CNS 7.69%
inactive: MALME-3M melanoma 17.5% | MDA-MB-231 breast 15.2% | SF-268 CNS 22.9% | UACC-257 melanoma 51.9% | M14 melanoma 12.2% | HCT-15 colon 15.9% | SNB-19 CNS 75.5% | PC-3 prostate 24% | SK-MEL-5 melanoma 10.8% | UACC-62 melanoma 47.9% | LOX IMVI melanoma 20.4% | SK-MEL-28 melanoma 30.3%

CCOC(=O)C1=C(C)NC(SCc2nnc(-c3ccc(Cl)cc3)o2)=NC1c1ccc(Cl)cc1 (stereo not drawn)
inactive: DU-145 prostate 87.2% | K-562 leukemia 55.8% | MALME-3M melanoma 81.7% | MDA-MB-231 breast 62.7% | RXF 393 renal 67.7% | SF-268 CNS 86% | SF-295 CNS 74.1% | SF-539 CNS 87.7% | UACC-257 melanoma 86.9% | M14 melanoma 69.3% | HCT-15 colon 67.6% | HT29 colon 75.2% | SNB-75 CNS 73.7% | SNB-19 CNS 73% | U251 CNS 73.9% | PC-3 prostate 48.8% | SK-MEL-5 melanoma 40.9% | UACC-62 melanoma 49.9% | LOX IMVI melanoma 76.9% | SK-MEL-28 melanoma 79.8%

Reference: PubChem BioAssay (NCI)
